Bioassay records (PubChem)
GLP1R cytotox: cytotoxic in the GLP-1 receptor inverse agonist counter-screen | HEK293 cAMP-luciferase reporter cells, luminescence, 24 h | Potency, µM (highest dose often 38.3 µM), for inactives: at the top dose activity change, negative = inhibition, hits mostly inhibitors | 410,000 compounds, 0.13% hits | AID 624418;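 note: loss of luciferase light is scored as toxicity; potency is the fitted concentration of half-maximal effect; % is set by controls: 0 for no effect and ±100 for the full control effect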
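Step one: seed cells (200 cells/uL, DMEM with 10% Nu serum, 1% pen-strep). Step two: 12-hour incubation at 37 deg C. Step three: pin 23 nL compound, incubate 24 hr. Step four: add luciferase reagent, read luminescence 12 min later.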
ClpP mod: qHTS Assay for Activators of ClpP; AID 651965, 2013; Potency, µM (titrated, usually from 57.5 µM), without a hit: at the top dose activity change, negative = active; ATP-dependent Clp protease proteolytic subunit (Bacillus subtilis (strain 168)), P80244; 340,000 compounds, 1.9% hits; purified B. subtilis ClpP, FRET peptide cleavage, 20 min; active = well fitted falling curve with a large enough effect; inconclusive = small, poorly fitted or top-dose-only effect; inactive = no such curve, though single readings can be large or run the other way; note: potency is the fitted concentration of half-maximal effect; the source files actives as falling curves though it sought activators and does not explain the sign; nearly all actives have a fitted effect of over 65% in size
Target sequence (P80244 whole entry, looked up): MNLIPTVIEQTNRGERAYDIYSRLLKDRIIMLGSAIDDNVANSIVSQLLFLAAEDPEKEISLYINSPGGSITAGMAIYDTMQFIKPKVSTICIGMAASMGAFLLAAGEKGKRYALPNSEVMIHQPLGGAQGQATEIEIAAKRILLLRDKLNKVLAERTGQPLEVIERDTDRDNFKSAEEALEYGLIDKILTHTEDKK
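Buffer: 100 mM Tris/HCl pH8, 100 mM KCl, 0.05% low protease BSA, 2.5% glycerol, 0.01% Tween-20. ClpP 10 microg/mL final; 20 min RT; delta FRET normalized to ADEP and DMSO controls.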
D3 antag: D3 dopamine receptor (human) antagonism; max response, negative = inhibition, %; D3R cells, DiscoveRx beta-arrestin luminescence, antagonist mode; hits give low values; 360,000 compounds, 2.5% hits; P35462; in the data active = max response below about -50%; inconclusive = no clear call, values can overlap the other calls; note: % is set by controls: 0 for no effect and ±100 for the full control effect
Target sequence (P35462 whole entry, looked up): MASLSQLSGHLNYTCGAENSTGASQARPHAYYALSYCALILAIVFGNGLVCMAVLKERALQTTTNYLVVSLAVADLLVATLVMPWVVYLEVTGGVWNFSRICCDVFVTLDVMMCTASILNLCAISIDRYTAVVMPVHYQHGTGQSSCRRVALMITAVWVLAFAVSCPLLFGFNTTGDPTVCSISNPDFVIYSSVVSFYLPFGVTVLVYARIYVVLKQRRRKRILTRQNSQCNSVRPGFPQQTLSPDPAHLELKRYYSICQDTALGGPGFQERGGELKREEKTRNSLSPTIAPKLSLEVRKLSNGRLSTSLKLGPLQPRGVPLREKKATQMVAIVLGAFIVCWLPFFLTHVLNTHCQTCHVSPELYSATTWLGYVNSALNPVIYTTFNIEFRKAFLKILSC
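Cells expressing the human receptor were seeded at 1500 cells/well, incubated overnight at 37 degrees C in 5% CO2, then exposed to library compounds with dopamine controls for 90 minutes at 37 degrees C before luminescent detection.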
GLP-1R inv ag: GLP-1 receptor (human) inverse agonism | Potency, µM (titrated, usually from 38.3 µM), for the others: top-dose activity change, negative = inhibition, hits mostly inhibitors | P43220 | 410,000 compounds, 1.6% hits | HEK293 GLP-1R CRE-luciferase, luminescence, 24 h; GLP-1R form is constitutively active; note: potency is the fitted concentration of half-maximal effect; % is set by controls: 0 for no effect and ±100 for the full control effect; nearly all actives have a fitted effect of over 55% in size
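Inverse agonism was detected as reduced cAMP-driven luciferase luminescence after 24 h compound treatment. The cells were HEK293 clones expressing constitutively active human GLP-1R with the reporter. Reporter-only and GPR119 cell lines served as counterscreen controls.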
GLP-1R agonist: agonists of human GLP-1 receptor; Potency, µM (doses to about 45.6 µM), for inactives: top-dose activation, hits mostly activators; HEK293 GLP-1R CRE-luciferase, luminescence, 4-6 h; cells express a hypersensitive GLP-1R form; P43220; 380,000 compounds, 0.007% hits; note: potency is the fitted concentration of half-maximal effect; % of control where 0% means no effect
D3 ag: activates the human D3 dopamine receptor | P35462 | D3R DiscoveRx beta-arrestin cells, luminescence, 90 min | max activation, % | 410,000 compounds, 0.58% hits; in the data active = max activation above about 30%; note: 0% is about no effect
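Cells at 1500/well, incubated overnight, then treated with pinned compounds (dopamine as control) for 90 min at 37 degrees C. DiscoveRx reagent added for 30 - 60 minutes at room temperature; luminescence read.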
* = called active by the depositor; ? = inconclusive; · = no result given; [ ] = dose if it differs, or a comment. Shown are actives, neighbours in structure and some others; about 5.7% of the full set was active somewhere. Unless noted, calls come from the whole dose curve; as a rule, active = well fitted curve in the direction sought with a large enough effect; inconclusive = small, poorly fitted or top-dose-only effect, or another doubt; inactive = no such curve, though single readings can be large; an effect the other way counts as inactive or inconclusive.

SMILES | GLP1R cytotox | ClpP mod | D3 antag | GLP-1R inv ag | GLP-1R agonist | D3 ag
C=CS(=O)(=O)O | · | · | · | · | -4% | -24
COc1ccccc1CC(=O)N1CCCC1 | -15% | 0% | -25 | -2% | -5% | -2
CC1CN(CCOc2ccc(Cl)c(Cl)c2)CC(C)O1 (centres undefined) | 1% | · | ? | -24% | 6% | -19
CC1CCCN(C(=O)c2ccc(OC3CCN(CCc4ccccc4)CC3)cc2)C1 (centres undefined) | ? | -2% | ? | 8.9µM* | 3% | -9
COCCCNc1oc(/C=C/c2cc(OC)c(OC)c(OC)c2)nc1C#N | 125% | 5% | · | 0% | · | 12
O=S(=O)(Nc1cccc(-c2cn3cccnc3n2)c1)c1ccc(-c2ccccc2)cc1 | 61% | 28µM* | 8 | 0% | 1% | 8
COc1cccc(NC(=O)CCN2CCN(c3ccccc3)CC2)c1 | -2% | 0% | · | ? | · | 15
O=C(NCC1CCCO1)c1cc(-c2ccccc2)nc2ccc(Br)cc12 (centres undefined) | -4% | -17% | 15 | -37% | -1% | -10
O=C(COc1cccc(NC(=O)c2cccc([N+](=O)[O-])c2)c1)c1ccc(Br)cc1 | -19% | -22% | 0 | 3.2µM* | -16% | -3
CCOC(=O)Cc1c(C)nc2c(-c3ccc(Cl)cc3)c[nH]n2c1=O | 10% | 3.2µM* | -11 | ? | -8% | -4
Cc1ccc(CNC(=O)C2CCC(CNS(=O)(=O)c3ccc(C)cc3)CC2)cc1 (centres undefined) | 1% | -1% | · | 10% | · | -2
COc1ccc(-c2cc(=O)c3c(O)cc(O)cc3o2)cc1 | 1% | 1% | 18 | 15% | 1% | -1
O=C(NCc1ccc(Cl)cc1)c1ccccc1Oc1ccccc1 | 23% | 0% | 0 | 2.8µM* | 3% | -2
Cc1cc(C)n(/N=C/c2cc([N+](=O)[O-])ccc2O)c(=O)c1 | ? | · | -67* | -15% | -3% | -24
COc1ccc2[nH]c(=O)c(CN(C(C)=O)C3CCCCC3)cc2c1 | 22% | 32µM* | 5 | 0% | 3% | 1
Cc1ccc(-n2c(SCC(=O)N3CCOCC3)nnc2-c2ccncc2)cc1 | 0% | -7% | -76* | 10% | -1% | 7
O=C(Nc1ccc([N+](=O)[O-])cc1)c1cccc([N+](=O)[O-])c1 | 5% | -4% | 16 | 1% | -9% | 4
CC1/C(=N/O)C(CN(C)C)C2CC1C2(C)C (centres undefined) | 8% | -14% | -69* | -8% | 2% | 3
O=C(c1ccncc1)N1N=C(c2ccc(Cl)cc2)CC1c1ccccc1O (centres undefined) | -1% | · | -1 | -18% | 10% | -7
Cc1cc(=O)oc2cc(OCC3CC(c4ccc(N(C)C)cc4)=NO3)ccc12 (centres undefined) | 12% | ? | 15 | 4% | 3% | -6
CCc1nc2c(OCc3cccc(Cl)c3)cccn2c1N(C)C(=O)CC(C)C | 4% | 0% | -21 | ? | 15% | 0
CCn1ncc(/C=N/N=C2\CCC3C4CCc5cc(O)ccc5C4CCC23C)c1C (centres undefined) | -13% | -7% | 88 | ? | -6% | 34*
Cn1c(=O)[nH]c(=O)c2c1nc1n2CCN1c1ccccc1 | 1% | -1% | · | 5% | 1% | 45*
CN(C)c1ccc(C(c2ccc(N(C)C)cc2)C(O)c2ccccc2)cc1 (centres undefined) | -8% | 6% | 8 | ? | -2% | 4
Cc1cccc2[nH]c3c(N4CCC5(CC4)OCCO5)ncnc3c12 | -17% | ? | 33 | 0% | 13% | 0
SMILES | GLP1R cytotox | ClpP mod | D3 antag | GLP-1R inv ag | GLP-1R agonist | D3 ag
Cc1ccn2c(Nc3ccc4c(c3)OCO4)c(-c3ccccn3)nc2c1 | ? | -1% | -54* | 3% | 5% | -17
NC(=O)CSc1nccn1Cc1ccccc1 | 0%[7.66 µM] | -1% | -11 | -7%[7.66 µM] | -1% | -7
C[C@@H]1CN([C@H](C)CO)S(=O)(=O)c2ccc(Br)cc2O[C@@H]1CN(C)Cc1ccc(C(=O)O)cc1 | 5% | 1% | -5 | 3% | 5% | -2
c1ccc(C2Nc3ccccc3-c3nc4ccccc4n32)cc1 (centres undefined) | 4% | 61% | 7 | -5% | 13% | -6
Cc1ccc(-c2nc(S(=O)(=O)c3ccc(C)cc3)c(SCC(=O)c3ccccc3)o2)cc1 | 0% | -2% | · | ? | · | 7
O=C(NCCC1=CCCCC1)c1cc(COc2ccc(F)cc2Cl)on1 | -11% | 1% | 2 | 5µM* | 3% | -9
O=C(NCc1ccc2c(c1)OCO2)c1nc(S(=O)(=O)Cc2ccccc2F)ncc1Cl | ? | 3% | -92* | ? | -11% | 3
CN(Cc1ccccc1)C(=O)c1nc2ccccn2c1CNCCCOc1cccnc1 | -4% | 3% | -56* | 17% | 3% | -16
C[C@H](NC(=O)c1nc[nH]c1C(=O)NC1CCN(C(=O)OC(C)(C)C)CC1)C(=O)OCc1ccccc1 | -13% | 0% | 74 | -1% | 5% | 34*
COc1cc2c(cc1NCc1ccccn1)oc1ccccc12 | -23% | 28µM* | 12 | 17% | -2% | 1
Cc1ccc(-n2c(C)cc(C(=O)CSc3n[nH]c(N)n3)c2C)cc1 | -17% | -1% | 33 | 0% | 9% | 39*
COc1ccc(CNc2oc(-c3ccccc3)nc2C#N)cc1 | 2% | 4% | 3 | 71% | 8% | -3
CCN(CC(O)COc1ccc(OCC(O)CN(CC)C2CCCCC2)cc1)C1CCCCC1 (centres undefined) | -19% | -1% | -7 | 2.2µM* | 1% | 1
COc1ccccc1N1CCN(C(=O)c2cccs2)CC1 | 1% | 2% | 8 | -5% | -4% | 5
